Laboratory results: PubChem BioAssay (EPA / NIEHS)
Active and inactive are the calls of the source. How the source made its calls: active means hit-call score of the fitted dose curve at least 0.9, where 1 is the maximum; inactive means score below 0.9.

Tests used:
[1] = ATG_GRE_CIS: Attagene CIS-FACTORIAL HepG2 Assay for human Glucocorticoid Response Elements (GRE) (AID 2282947); details: HepG2 GRE cis-reporter, Attagene multiplex mRNA; actives raise or lower the signal
Outline: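 Transiently transfected HepG2 cells carrying GRE cis-reporter units (endogenous TF activity) dosed 24 h; reporter mRNA quantified by RT-PCR, 6-FAM labelling, HpaI digestion and capillary electrophoresis. Bidirectional fit versus DMSO baseline.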

[2] = ATG_ISRE_CIS: Attagene CIS-FACTORIAL HepG2 Assay for human Interferon Regulatory Factor 1 (IRF1) binding to an Interferon-Stimulated Response Element (ISRE) (AID 2282948); details: HepG2 ISRE cis-reporter (Attagene), mRNA transcription readout; actives raise or lower the signal
Outline: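 Transiently transfected HepG2 cells carrying cis-element reporter units, dosed 24 hours. Reporter mRNA quantified by RT-PCR, fluorescent primer extension, HpaI digestion and capillary electrophoresis. Bidirectional fitting relative to DMSO.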

[3] = ATG_M_32_CIS: Attagene CIS-FACTORIAL HepG2 Assay for M32 Transcription Factor (Internal Marker) (AID 2282949); details: HepG2 Attagene cis-factorial M32 reporter, mRNA; actives raise or lower the signal;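 further: background control marker of the multiplexed CIS panel rather than a real target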
Outline: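 HepG2 cells transiently transfected with multiplexed cis-regulated reporter units, dosed 24 h. Reporter mRNA quantified by RT-PCR, 6-FAM labelling, HpaI digestion and capillary electrophoresis; bidirectional fit vs DMSO.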

[4] = ATG_M_06_CIS: Attagene CIS-FACTORIAL HepG2 Assay for M06 Transcription Factor (Internal Marker) (AID 2282950); details: HepG2 Attagene CIS-FACTORIAL M06 internal marker reporter; actives raise or lower the signal
Outline: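 Terse: HepG2, transient MRTU transfection (FuGene 6), 24 h dosing; total RNA, oligo(dT) RT, PCR, FAM label, HpaI cut, capillary electrophoresis; bidirectional fit vs DMSO baseline; background-control endpoint.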

[5] = biological target: Hypoxia-inducible factor 1-alpha (Homo sapiens) (UniProt Q16665); assay: ATG_HIF1a_CIS: Attagene CIS-FACTORIAL HepG2 Assay for human Hypoxia Inducible Factor 1 (HIF1A) (AID 2282951); details: HepG2 Attagene cis-factorial HIF1a reporter transcription; actives raise or lower the signal
Sequence of Hypoxia-inducible factor 1-alpha (Homo sapiens) (Q16665 whole entry, looked up): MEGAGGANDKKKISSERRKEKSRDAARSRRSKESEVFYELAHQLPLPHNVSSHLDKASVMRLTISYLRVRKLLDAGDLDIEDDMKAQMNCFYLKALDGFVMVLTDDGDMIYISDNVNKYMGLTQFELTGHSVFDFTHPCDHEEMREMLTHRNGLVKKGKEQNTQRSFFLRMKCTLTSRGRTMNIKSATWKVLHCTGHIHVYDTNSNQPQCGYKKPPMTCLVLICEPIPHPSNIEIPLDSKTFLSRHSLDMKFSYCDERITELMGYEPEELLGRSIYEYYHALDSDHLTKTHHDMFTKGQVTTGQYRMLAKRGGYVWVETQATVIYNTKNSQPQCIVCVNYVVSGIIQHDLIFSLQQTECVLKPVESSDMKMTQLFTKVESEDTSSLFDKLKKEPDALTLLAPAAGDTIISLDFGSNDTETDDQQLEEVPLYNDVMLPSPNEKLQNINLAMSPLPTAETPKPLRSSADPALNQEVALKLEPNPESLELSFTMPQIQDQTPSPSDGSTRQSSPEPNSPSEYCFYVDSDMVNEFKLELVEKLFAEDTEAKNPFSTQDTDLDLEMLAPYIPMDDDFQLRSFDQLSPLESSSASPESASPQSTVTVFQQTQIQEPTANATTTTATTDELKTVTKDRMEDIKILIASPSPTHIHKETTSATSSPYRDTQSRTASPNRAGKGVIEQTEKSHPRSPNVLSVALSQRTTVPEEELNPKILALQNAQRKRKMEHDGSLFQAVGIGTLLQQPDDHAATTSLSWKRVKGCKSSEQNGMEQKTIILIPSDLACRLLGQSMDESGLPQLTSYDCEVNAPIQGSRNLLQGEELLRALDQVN
Outline: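 Activity is fitted in both directions relative to DMSO. Reporter transcripts are read by RT-PCR, fluorescent primer extension and capillary electrophoresis after 24 h chemical treatment. The cells are HepG2 carrying transiently transfected cis-element-driven reporter units responding to endogenous factors.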

[6] = biological target: Hepatocyte nuclear factor 6 (Homo sapiens) (UniProt Q9UBC0); assay: ATG_HNF6_CIS: Attagene CIS-FACTORIAL HepG2 Assay for human Hepatocyte Nuclear Factor 6 (HNF6) (AID 2282952); details: HepG2 Attagene cis-factorial HNF6 reporter transcription; actives raise or lower the signal
Sequence of Hepatocyte nuclear factor 6 (Homo sapiens) (Q9UBC0 whole entry, looked up, the tested form may be a part): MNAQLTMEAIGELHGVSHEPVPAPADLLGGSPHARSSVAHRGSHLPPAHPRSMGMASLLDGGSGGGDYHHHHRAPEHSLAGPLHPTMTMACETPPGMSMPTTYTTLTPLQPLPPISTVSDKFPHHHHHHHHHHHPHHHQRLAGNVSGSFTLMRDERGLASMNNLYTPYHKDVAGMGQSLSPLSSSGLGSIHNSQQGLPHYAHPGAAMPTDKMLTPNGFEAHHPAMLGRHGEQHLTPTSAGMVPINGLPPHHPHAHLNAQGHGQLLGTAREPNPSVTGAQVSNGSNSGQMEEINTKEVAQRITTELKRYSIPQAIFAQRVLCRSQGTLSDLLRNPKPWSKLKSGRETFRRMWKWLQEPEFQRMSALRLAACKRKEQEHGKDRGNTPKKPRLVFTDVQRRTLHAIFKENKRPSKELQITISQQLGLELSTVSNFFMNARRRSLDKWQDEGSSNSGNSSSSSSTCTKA
Outline: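 Reporter mRNA induction or loss in HepG2 after 24 h exposure; transient cis-MRTU transfection; fragments quantified by capillary electrophoresis; bidirectional analysis, DMSO as negative control.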

[7] = biological target: Heat shock factor protein 1 (Homo sapiens) (UniProt Q00613); assay: ATG_HSE_CIS: Attagene CIS-FACTORIAL HepG2 Assay for human Heat Shock Transcription Factor 1 (HSE) (AID 2282953); details: HepG2 HSE cis-reporter, Attagene RNA transcription; actives raise or lower the signal
Sequence of Heat shock factor protein 1 (Homo sapiens) (Q00613 whole entry, looked up, the tested form may be a part): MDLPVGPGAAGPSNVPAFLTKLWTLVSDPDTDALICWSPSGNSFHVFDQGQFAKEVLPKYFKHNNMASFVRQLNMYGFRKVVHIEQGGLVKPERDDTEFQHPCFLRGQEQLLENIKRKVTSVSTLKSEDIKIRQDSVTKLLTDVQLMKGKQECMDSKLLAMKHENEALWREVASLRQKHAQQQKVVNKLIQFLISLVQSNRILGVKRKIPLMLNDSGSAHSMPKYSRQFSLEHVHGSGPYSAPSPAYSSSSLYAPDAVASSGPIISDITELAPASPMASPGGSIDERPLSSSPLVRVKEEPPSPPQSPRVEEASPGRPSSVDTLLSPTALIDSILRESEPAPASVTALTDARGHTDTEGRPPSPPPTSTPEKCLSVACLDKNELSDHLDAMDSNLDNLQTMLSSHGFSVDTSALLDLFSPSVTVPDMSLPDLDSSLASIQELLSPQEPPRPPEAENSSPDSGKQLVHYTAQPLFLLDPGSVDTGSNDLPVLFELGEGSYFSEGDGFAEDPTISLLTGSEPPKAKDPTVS
Outline: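 Read-out: fluorescence of reporter-specific RT-PCR fragments separated by capillary electrophoresis. HepG2 carrying transfected cis-element reporter units; 24 h dosing; activity fitted in both directions relative to DMSO baseline.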

[8] = ATG_MRE_CIS: Attagene CIS-FACTORIAL HepG2 Assay for human Metal Responsive Element (MRE) (AID 2282954); details: HepG2 MRE cis-reporter transcription, Attagene multiplex; actives raise or lower the signal
Outline: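 HepG2 cells transiently transfected with cis-element-driven reporter units; mRNA measured 24 h after dosing. Reporter transcripts quantified by RT-PCR, FAM labelling, HpaI digestion and capillary electrophoresis; bidirectional fit versus DMSO.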

[9] = ATG_PBREM_CIS: Attagene CIS-FACTORIAL HepG2 Assay for human Phenobarbital-responsive Enhancer Module (PBREM) (AID 2282955); details: HepG2 PBREM cis-reporter, Attagene multiplexed transcription; actives raise or lower the signal
Outline: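 Endogenous transcription factor activity was read from reporter transcripts in transiently transfected human HepG2 liver cells after 24 h dosing. RT-PCR products were fluorescently labelled, HpaI-cut and sized by capillary electrophoresis; activity fitted bidirectionally against DMSO baseline.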

[10] = biological target: Paired box protein Pax-6 (Homo sapiens) (UniProt P26367); assay: ATG_Pax6_CIS: Attagene CIS-FACTORIAL HepG2 Assay for human Paired Box 6 (PAX6) (AID 2282956); details: HepG2 CIS-FACTORIAL PAX6 reporter transcription, RNA readout; actives raise or lower the signal
Sequence of Paired box protein Pax-6 (Homo sapiens) (P26367 whole entry, looked up): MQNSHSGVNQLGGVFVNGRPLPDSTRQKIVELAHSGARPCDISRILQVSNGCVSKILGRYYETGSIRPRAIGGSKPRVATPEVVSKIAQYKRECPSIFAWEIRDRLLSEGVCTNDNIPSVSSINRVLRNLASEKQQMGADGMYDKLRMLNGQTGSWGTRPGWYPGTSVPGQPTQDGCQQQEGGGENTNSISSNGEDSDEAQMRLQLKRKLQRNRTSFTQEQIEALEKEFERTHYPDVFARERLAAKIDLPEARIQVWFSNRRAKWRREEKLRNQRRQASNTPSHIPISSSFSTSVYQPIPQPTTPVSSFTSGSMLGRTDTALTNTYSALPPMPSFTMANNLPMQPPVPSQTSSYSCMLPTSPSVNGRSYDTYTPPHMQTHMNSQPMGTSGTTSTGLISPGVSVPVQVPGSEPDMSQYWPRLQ
Outline: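 HepG2 cells transiently transfected with cis-promoter-driven multiplexed reporter units sensing endogenous transcription factor activity; 24 h chemical exposure. Reporter mRNA quantified by RT-PCR, 6-FAM labelling, HpaI digestion and capillary electrophoresis; bidirectional fit versus DMSO baseline.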

[11] = ATG_PXRE_CIS: Attagene CIS-FACTORIAL HepG2 Assay for human Pregnane X Receptor Element (PXRE) (AID 2282957); details: HepG2 Attagene CIS-FACTORIAL PXRE reporter, mRNA; actives raise or lower the signal
Outline: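 Transiently transfected HepG2 cells were dosed and incubated for 24 h. RNA was then isolated, DNase-treated, reverse-transcribed and reporter sequences amplified. Labeled, HpaI-digested fragments were quantified by capillary electrophoresis against DMSO.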

[12] = ATG_RORE_CIS: Attagene CIS-FACTORIAL HepG2 Assay for human RAR-related Orphan Receptor Element (RORE) (AID 2282959); details: HepG2 Attagene cis-factorial RORE reporter, mRNA; actives raise or lower the signal
Outline: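 RORE reporter transcripts reflecting endogenous factor activity were read after 24 h compound exposure of transfected HepG2 cells, using reverse transcription, PCR, fluorescent labelling and capillary electrophoresis sizing. Gain or loss fitted against DMSO.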

[13] = ATG_Sox_CIS: Attagene CIS-FACTORIAL HepG2 Assay for human SRY-box transcription factor (SOX) (AID 2282960); details: HepG2 Attagene cis-factorial SOX reporter, mRNA; actives raise or lower the signal
Outline: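 Reporter transcripts, measured by RT-PCR and capillary electrophoresis of labelled fragments, report endogenous SOX transcription factor activity. Transiently transfected human HepG2 cells receive chemical for 24 h; changes in either direction are fitted relative to DMSO.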

[14] = biological target: Transcription factor Sp1 (Homo sapiens) (UniProt P08047); assay: ATG_Sp1_CIS: Attagene CIS-FACTORIAL HepG2 Assay for human Specificity Protein 1 (Sp1) (AID 2282961); details: HepG2 Sp1 cis-reporter transcription, actives raise or lower the signal
Sequence of Transcription factor Sp1 (Homo sapiens) (P08047 whole entry, looked up): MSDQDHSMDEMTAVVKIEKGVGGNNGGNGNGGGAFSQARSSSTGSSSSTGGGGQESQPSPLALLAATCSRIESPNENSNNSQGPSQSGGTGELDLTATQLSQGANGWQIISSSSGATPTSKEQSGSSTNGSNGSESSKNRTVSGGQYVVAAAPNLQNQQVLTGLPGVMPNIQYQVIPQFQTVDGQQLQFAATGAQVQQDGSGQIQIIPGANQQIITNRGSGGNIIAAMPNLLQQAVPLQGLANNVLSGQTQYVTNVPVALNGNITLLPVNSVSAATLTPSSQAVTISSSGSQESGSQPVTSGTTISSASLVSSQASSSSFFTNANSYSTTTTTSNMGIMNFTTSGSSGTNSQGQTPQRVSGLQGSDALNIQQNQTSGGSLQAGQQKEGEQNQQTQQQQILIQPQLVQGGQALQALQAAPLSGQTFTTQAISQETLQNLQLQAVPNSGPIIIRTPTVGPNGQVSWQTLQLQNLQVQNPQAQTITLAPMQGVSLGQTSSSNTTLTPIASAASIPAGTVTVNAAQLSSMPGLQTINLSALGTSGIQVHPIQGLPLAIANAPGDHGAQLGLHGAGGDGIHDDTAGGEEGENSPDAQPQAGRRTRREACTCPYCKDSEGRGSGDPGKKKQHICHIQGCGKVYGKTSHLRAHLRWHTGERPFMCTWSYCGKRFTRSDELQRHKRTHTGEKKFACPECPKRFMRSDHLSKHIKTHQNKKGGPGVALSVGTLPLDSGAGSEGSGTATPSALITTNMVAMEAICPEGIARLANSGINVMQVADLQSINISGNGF
Outline: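 Read-out is reporter transcript level, measured by RT-PCR and fluorescent capillary electrophoresis after 24 h chemical treatment. System: transiently transfected HepG2 cells reporting endogenous transcription factor activity; gain or loss fitted against DMSO baseline.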

[15] = ATG_SREBP_CIS: Attagene CIS-FACTORIAL HepG2 Assay for human Sterol Regulatory Element Binding (SREBP) (AID 2282962); details: HepG2 Attagene cis-factorial SREBP reporter, mRNA; actives raise or lower the signal
Outline: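 HepG2 cells transiently transfected with multiplexed cis-promoter reporter units sensing endogenous transcription factors; reporter mRNA measured 24 h after dosing by RT-PCR, 6-FAM labeling, HpaI digestion and capillary electrophoresis. Bidirectional fit versus DMSO.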

[16] = biological target: Signal transducer and activator of transcription 3 (Homo sapiens) (UniProt P40763); assay: ATG_STAT3_CIS: Attagene CIS-FACTORIAL HepG2 Assay for human Signal Transducer and Activator of Transcription 3 (STAT3) (AID 2282963); details: HepG2, Attagene cis-factorial STAT3 reporter transcription; actives raise or lower the signal
Sequence of Signal transducer and activator of transcription 3 (Homo sapiens) (P40763 whole entry, looked up): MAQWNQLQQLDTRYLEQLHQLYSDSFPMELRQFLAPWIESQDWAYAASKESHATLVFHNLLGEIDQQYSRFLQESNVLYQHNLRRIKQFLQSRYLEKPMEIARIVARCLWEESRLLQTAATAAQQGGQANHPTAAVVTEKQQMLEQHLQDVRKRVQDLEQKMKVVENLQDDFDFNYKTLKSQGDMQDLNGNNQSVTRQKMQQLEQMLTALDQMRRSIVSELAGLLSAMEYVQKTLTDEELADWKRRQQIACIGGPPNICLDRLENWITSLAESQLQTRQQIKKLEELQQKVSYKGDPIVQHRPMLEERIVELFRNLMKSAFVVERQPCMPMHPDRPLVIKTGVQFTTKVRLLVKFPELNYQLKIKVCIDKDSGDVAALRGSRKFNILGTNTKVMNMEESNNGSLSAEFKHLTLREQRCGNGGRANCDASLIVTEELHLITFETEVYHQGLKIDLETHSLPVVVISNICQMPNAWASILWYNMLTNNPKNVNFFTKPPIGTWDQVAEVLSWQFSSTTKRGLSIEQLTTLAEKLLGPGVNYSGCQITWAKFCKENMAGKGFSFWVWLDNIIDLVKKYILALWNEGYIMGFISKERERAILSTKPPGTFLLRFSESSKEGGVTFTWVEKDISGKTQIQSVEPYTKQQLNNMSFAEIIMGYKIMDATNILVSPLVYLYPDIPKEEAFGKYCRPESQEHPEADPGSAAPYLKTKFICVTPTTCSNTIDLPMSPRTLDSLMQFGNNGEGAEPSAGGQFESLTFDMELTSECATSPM
Outline: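 HepG2 cells transiently transfected with multiple cis-element-driven reporter units report endogenous transcription factor activity. After 24 h compound exposure, reporter mRNA is measured by RT-PCR, 6-FAM labelling, HpaI digestion and capillary electrophoresis. Fitted bidirectionally versus DMSO.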

[17] = ATG_TA_CIS: Attagene CIS-FACTORIAL HepG2 Assay for human TA Basal Promoter (AID 2282964); details: HepG2 Attagene CIS-factorial TA basal promoter reporter; actives raise or lower the signal
Outline: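 Transfected HepG2, 24 h compound exposure; RNA → RT-PCR → FAM primer extension → HpaI cut → CE fluorescence. Gain/loss-of-signal fitted against DMSO negative control. Background-control readout.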

[18] = ATG_TCF_b_cat_CIS: Attagene CIS-FACTORIAL HepG2 Assay for human T-Cell-Factor with beta-catenin (TCF/b-cat) (AID 2282965); details: HepG2 TCF/beta-catenin cis-reporter transcription, actives raise or lower the signal
Outline: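 HepG2, transient MRTU transfection, cis-element-driven reporters (endogenous TFs). 24 h compound exposure. Readout: reporter mRNA by RT-PCR + 6-FAM primer extension, HpaI digest, capillary electrophoresis. Gain/loss fit vs DMSO baseline.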

[19] = ATG_PPRE_CIS: Attagene CIS-FACTORIAL HepG2 Assay for human Peroxisome Proliferator-activated Response Element (PPRE) (AID 2282958); details: HepG2 PPRE cis-element reporter, Attagene transcription factor profiling; actives raise or lower the signal
Outline: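 Endogenous PPRE-driven transcription is measured in HepG2 cells carrying transfected multi-reporter constructs. Reporter transcripts are quantified by RT-PCR, HpaI digestion and capillary electrophoresis 24 h after dosing. DMSO baseline, bidirectional fit.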

Measured: AC50

CC1(C)[C@H]2CC[C@]1(C)C(=O)C2
not listed: [19]
inactive: all other assays above

CC(C)c1ccc(C#N)cc1
inactive: all assays above

COc1cc(NC(=O)CC(C)=O)c(OC)cc1Cl
active: [11] 31.5 µM
not listed: [17]
inactive: all other assays above

CC1=NC(C)OC1C (stereo unspecified)
active: [2] 100 µM | [7] 160 µM | [11] 7.08 µM | [18] 100 µM
not listed: [17] | [19]
inactive: all other assays above

O=S(=O)(O)c1ccc2cc(O)c(S(=O)(=O)O)cc2c1
active: [2] 160 µM | [5] 171 µM | [8] 169 µM | [10] 151 µM | [18] 66.9 µM
not listed: [17]
inactive: all other assays above

c1c[nH]cn1
active: [11] 63.8 µM
not listed: [9] | [13] | [17]
inactive: all other assays above
